Among all 330,000 compounds or so, about 1,400 (0.42%) were called active. The sample as a whole holds a higher share of actives than the screen did. Unmarked numbers belong to inactive results.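 Rule for the calls: active = at least 40% inhibition at 20 µM here, with at most 30% in a related deaminase screen; inactive = the rest.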
Each molecule was assayed against DNA dC->dU-editing enzyme APOBEC-3A (Homo sapiens) (UniProt P31941) (assay: APOBEC3A ssDNA deaminase inhibitors, primary screen, selectivity assay for APOBEC3G inhibitor project, biochemical, FAM/TAMRA oligo cleavage fluorescence (AID 493011;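 note: plate controls were A3A with DMSO for no effect and wells lacking A3A enzyme for full effect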)). Settings: recombinant A3A, FAM/TAMRA ssDNA deamination fluorescence; at 20 µM; active compounds read high.
Sequence of DNA dC->dU-editing enzyme APOBEC-3A (Homo sapiens) (P31941 whole entry, looked up): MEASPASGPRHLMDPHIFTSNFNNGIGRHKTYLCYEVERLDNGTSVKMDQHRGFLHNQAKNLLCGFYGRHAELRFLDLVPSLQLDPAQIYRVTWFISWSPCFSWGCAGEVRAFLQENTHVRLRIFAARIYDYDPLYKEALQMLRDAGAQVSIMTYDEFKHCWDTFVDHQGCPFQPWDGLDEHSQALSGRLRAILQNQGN

SMILES	inhibition
Cc1cc(C)cc(Oc2c(C(F)(F)F)oc3cc(OCC(=O)O)ccc3c2=O)c1	9.37%
CC(C)(C)NC(=O)c1ccc(Cn2cc(C(F)(F)F)ccc2=O)cc1	-2.36%
CC1=NN(C(=O)CCCc2ccccc2)C(O)(C(F)(F)F)C1 (stereo not given)	-5.39%
CC1CCCCC1NC(=O)CSc1nnc(N)s1 (stereo not given)	-0.077%
CC(Oc1ccc(F)cc1)C(=O)N1CCN(c2ncccn2)CC1 (stereo not given)	3.53%
Cc1c(NC(=O)C(C)Oc2cccc(Cl)c2)c(=O)n(-c2ccccc2)n1C (stereo not given)	2.72%
COc1ccc(C(=O)OCC(=O)NC(=O)CCSc2ccccc2)cc1	0.284%
CCCCCCCC[n+]1cccc(C(=O)N2c3c(nc(N)[nH]c3=O)NC(C)C2C)c1 (stereo not given)	66.2% (active)
CCC(=O)N(CCc1ccccc1)Cc1cc2cc(C)ccc2[nH]c1=O	-6.3%
Cc1ccc(COC(=O)CN2C(=O)NC3(CCCC3)C2=O)cc1	2.64%
CCS(=O)(=O)C1=NSC2=NC(=O)/C(=C\c3ccc(OS(=O)(=O)c4ccccc4)cc3)C(=N)N21	-0.304%
CCN(CC(=O)N1CCCC1)S(=O)(=O)c1ccc(F)cc1	-1.08%
CCn1c(SCC(=O)Nc2ccc3c(c2)OCCO3)nnc1-c1ccncc1	-2.5%
Cc1ccc(-c2nc(C#N)c(NCCCn3ccnc3)o2)cc1	0.374%
C/C=C(/C)C(=O)OC1Cc2c(ccc3ccc(=O)oc23)OC1(C)C (stereo not given)	-4.35%
CCN(Cc1cc2cc(C)ccc2[nH]c1=O)S(=O)(=O)c1ccccc1	-2.49%
O=C(NNC(=O)c1cnccc1C(F)(F)F)c1ccc(Cl)cc1	-3.45%
CN(CC(=O)Nc1ccc(F)c(F)c1F)C(=O)C1CC(=O)N(C2CCCC2)C1 (stereo not given)	0.598%
CCCc1ccc(OCc2ccc(C(=O)N/N=C/c3cccc([N+](=O)[O-])c3)o2)c(OC)c1	2.99%
NC(N)=N/N=C/c1ccc(OCc2ccc(Cl)cc2Cl)cc1	0.729%
COc1ccccc1CNC(=O)c1ccc(CS(=O)(=O)c2ccccc2)o1	3.87%
C[N+](C)(C)CCNC(=O)c1cc[n+](Cc2ccccc2)c(/C=N/O)c1	77.9% (active)
COc1ccc(/C=C/C(=O)OCC(=O)NCc2cccs2)cc1OC	2.47%

SMILES	inhibition
CC(C)c1c(O)nc(SCCOc2ccc(Cl)cc2)[nH]c1=O	-2.86%
CC(=O)c1ccc(N=C2SCCCN2C(=O)C2CCCCC2)cc1	4.36%
Cc1cn(C2OC[C@@H](O)[C@@H]2CO)c(=O)[nH]c1=O (stereo not given in full)	-1.23%
CCNC(=O)COC(=O)CCNC(=O)c1cccc(C)c1	82.3% (active)
CCOc1ccc(C2C3=C(CCCC3=O)N(CC(=O)O)C3=C2C(=O)CCC3)cc1	5.98%
CC(C)Oc1ccc(C(CC(=O)N2CCOCC2)C(C)C)cc1 (stereo not given)	2.91%
N#Cc1ccsc1NC(=O)CN1CCCCC1	-2.27%
CN(c1ccccc1)S(=O)(=O)c1cc(C(=O)Nc2nc3ccccc3[nH]2)ccc1Cl	2.16%
O=C(Nc1ccccc1N1CCOCC1)c1ccc(OCc2cscn2)cc1	3.65%
CCOc1ccc(Nc2nc(Cc3nnc(SCC(=O)NC4CCCC4)n3C)cs2)cc1	-3.45%
CC1CN(C2CCN(C(=O)COc3ccccc3)CC2)CC(C)O1 (stereo not given)	-6.23%
O=C(COC(=O)Cc1ccccc1F)NNC(=O)c1ccc(Cl)cc1	2.91%
c1ccc(C(c2ccccc2)N2CCN(Cc3nnnn3C3CCCCC3)CC2)cc1	-5.77%
CN(C)C(=O)Cn1c(=O)n(S(=O)(=O)c2ccccc2)c2ccccc21	0.322%
C[n+]1ccc(C(=O)NCc2ccccc2)cc1	77.2% (active)
Cc1sc2nc(CSCC(=O)NC3CCCCC3)[nH]c(=O)c2c1C	-2.29%
CC(=O)NCc1ccc(-c2csc(NC(=O)CCCc3nc4ccccc4c(=O)[nH]3)n2)cc1	4.49%
O=C1c2oc3ccccc3c(=O)c2C(c2cccc(O)c2)N1c1ccccn1 (stereo not given)	51.3% (active)
O=C(COC(=O)c1ncc(Cl)c(Cl)c1Cl)NNC(=O)c1ccccc1	2.14%
CCCn1nnnc1NCc1ccc(OC)cc1	-5.24%
COc1ccc(Cc2nnc(NC(=O)c3ccc(OC)cc3OC)s2)cc1	52.7% (active)
Cc1ccc(N(Cc2ccccc2O)C(=O)c2ccccc2F)cc1	3.92%
COc1ccccc1NC(=O)COC(=O)c1ccccc1SCC(=O)N1CCCC1	1.2%

SMILES	inhibition
O=C(N/N=C\c1cccnc1)c1cc(-c2ccccc2)nc2c(Cl)cccc12	43.3% (active)
Cc1ccc(NC(=O)COc2coc(CN3CCc4ccccc4C3)cc2=O)cc1Cl	-2.19%
C=CC1=C(C(=O)O)N2C(=O)[C@@H](NC(=O)/C(=N\OCC(=O)O)c3csc(N)n3)[C@H]2SC1	13.4%
COc1ccccc1NC(=O)Nc1nnc(Cc2ccc(F)cc2)s1	0.132%
CCOc1ccc(C(=O)NCC(=O)N2CCCCCCC2)cc1OCC	-0.114%
COc1ccc(N2C(=O)CC(Nc3ccc(F)cc3)C2=O)c([N+](=O)[O-])c1 (stereo not given)	-1.69%
Cc1noc(C)c1S(=O)(=O)N(C)C[C@H]1Oc2ccc(NC(=O)C3CC3)cc2C(=O)N([C@H](C)CO)C[C@@H]1C	-2.35%
COc1cc(C(=O)OCC(=O)NC(C)CCc2ccccc2)cc(OC)c1OC (stereo not given)	-4.8%
COc1c(C(=O)N2CCCC2)ccc2ccccc12	1.55%
CC[C@]1(C(=O)OC)[C@H]2C(=O)N(C)C(=O)[C@H]2[C@H]2CN(C)C(=NCc3ccccc3)N21	2.1%
CC1=NN(C(=O)CCc2ccccc2O)C(O)(C(F)(F)F)C1 (stereo not given)	54.8% (active)
COc1ccc2[nH]c(C)c(CCN(Cc3cccs3)C(=S)Nc3ccccc3OC)c2c1	-5.52%
COc1ccc(C2C3=C(CCCC3=O)N(CC(=O)O)C3=C2C(=O)CCC3)cc1	-0.629%
CCCCNC(=O)CSc1nc2ccc(NC(=O)CSc3nnc(COc4ccccc4C)n3C)cc2s1	-2.55%
Cc1ccc(NS(=O)(=O)c2ccc(C(C)C)cc2)cc1S(=O)(=O)N1CCOCC1	3.31%
CC(C)c1ccc(NC(=O)C2CCCN(S(=O)(=O)c3cccnc3)C2)cc1 (stereo not given)	3.03%
COc1ccc(CCNC(=O)c2cc3sccc3n2C)cc1OC	5.91%
Nc1nnc(SCC(=O)Nc2ccc3nc(SCC(=O)Nc4ccccc4)sc3c2)s1	-1.31%
CCn1c(CNC(=O)c2ccco2)nnc1SCC(=O)Nc1cccc(F)c1	0.913%
C[N+](C)(C)CCOP(=O)([O-])OC[C@H](O)CO	-3.05%
O=c1c2ccccc2c(-c2ccccc2)nn1-c1ccccn1	0.978%
CC(=O)Nc1ccc(Nc2cc(C)nc(Nc3ccc(NC(C)=O)cc3)n2)cc1	52.3% (active)
CC(O)C(NS(=O)(=O)c1ccc(Cl)cc1)C(=O)OCc1cc([N+](=O)[O-])cc2c1OCOC2 (stereo not given)	-3.62%

SMILES	inhibition
CC(=O)Nc1ccc(NC(=O)C2CCCN(S(=O)(=O)c3ccc(Cl)cc3)C2)cc1 (stereo not given)	94.5% (active)
CC(C)(CSc1nncn1/N=C/c1ccco1)NS(=O)(=O)c1ccc(Cl)cc1	5.18%
CCOc1ccc(C(=O)CCN2CCOCC2)cc1	-4.07%
CCS(=O)(=O)c1ccc2c(c1)N(S(=O)(=O)c1ccccc1)CC(C(=O)O)O2 (stereo not given)	1.33%
Cc1nnc(CN(C)Cc2cn[nH]c2-c2ccc(-c3ccccc3)cc2)o1	1.98%
COc1ccc(C2c3ccc(O)cc3Oc3ncn(CCCO)c(=N)c32)cc1OC (stereo not given)	1.57%
CCN(CC)CCCNC(=O)CCn1nc(-c2ccc(Cl)cc2)ccc1=O	98.8% (active)
CC(C)CCN1CCC(C)(NC(=O)c2ccccc2)C1=O (stereo not given)	0.313%
CCC(=O)c1ccc(OCC(O)CN2CC(C)OC(C)C2)cc1 (stereo not given)	0.408%
CCCc1nc(-c2cc3cc(C)ccc3[nH]c2=O)no1	40.2% (active)
O=S(=O)(Nc1ccccc1N1CCOCC1)c1ccc(Cl)s1	2.47%
COCCCn1c(Cc2csc(Nc3cccc(Cl)c3)n2)nnc1SCC(=O)OC1CCCCC1	50.4% (active)
CCN(CC)CCOC(=O)c1ccc(NC(=O)CNC(=O)c2ccccc2)cc1	49.1% (active)
CCO[C@H]1OC(C(=O)N2CCN(Cc3ccccc3)CC2)=C[C@@H](c2cn(C(C)=O)c3ccccc23)[C@@H]1CCCO	-2.14%
Cc1ccc(CCCOC(=O)C[N+]2(C)CCCCC2)cc1	75.2% (active)
COC(=O)c1ccc(NC(=O)CSc2nnc(Cc3cccn3C)n2-c2ccc(F)cc2)cc1	-0.405%
O=C(COC(=O)c1cnc(Cl)c(Cl)c1)NCc1ccco1	50.6% (active)
COC(=O)C1=C(C)N(C)C(=S)NC1c1ccccc1 (stereo not given)	-2.13%
O=C(CNC1CCCCC1)NCC1(c2ccccc2)CCCC1	56.4% (active)
Cn1nnnc1NCc1ccc(Cl)c(Cl)c1	1.46%
C=CC1=C(C(=O)O)N2C(=O)[C@@H](NC(=O)/C(=N/OCC(=O)O)c3csc(N)n3)[C@H]2SC1	57.5% (active)
